Lassa entry inh = blocks Lassa virus binding to or entry into cells. Lassa virus pseudotype entry inhibition, cell reporter. Potency, µM (titrated, usually from 37.9 µM), hits mostly inhibitors. 300,000 tested, 1.2% active. AID 540256; calls by dose curve; tested in HEK293 cells; further: nearly all actives have a fitted effect of over 50% in size
HCMV antiviral = human cytomegalovirus inhibition; activity change, negative = inhibition, % at 57.5 µM; 410,000 tested, 4.5% active; HFF cells, HCMV-luciferase reporter, 72 h; hits give low values; in the data active means activity change below about -60%; inconclusive means no clear call, values can overlap the other calls; inactive means above about -39%
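After 16 h attachment at 37C, HFF cells received test compound and HCMV-luciferase (1 PFU/cell); reporter luminescence read 72 h later, data normalized against buffer-only and known inhibitor Salinomycin.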
HCV inh = inhibitors of hepatitis C virus infection; Huh7.5.1 HCVcc-Cre infection, luciferase reporter, 44 h; Potency, µM (top dose mostly 41.8 µM), actives largely listed as inhibitors; 340,000 tested, 3.4% active; active means well fitted inhibition curve with a large enough effect; inconclusive means small, poorly fitted or top-dose-only effect, or another doubt; inactive means no such curve, though single readings can be large or run the other way
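1,000 cells/well; 4 h culture; + compound; + HCVcc-Cre (~0.5 moi); 44 h; luciferase substrate, RT 15 min; read 15 sec.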
SARS PLpro yeast = inhibitors of SARS-CoV papain-like protease in yeast; S. cerevisiae expressing SARS-CoV PLpro, growth rescue; AID 485353; 330,000 tested, 0.19% active; Potency, µM (titrated, usually from 32.9 µM), usual class: activators; calls by dose curve; further: nearly all actives have a fitted effect of over 55% in size
FMDV inh = antivirals against foot and mouth disease virus; AID 1159524; FMDV antiviral cell-based qHTS; Potency, µM (titrated, usually from 57.9 µM), actives largely listed as inhibitors; 410,000 tested, 1.2% active; calls by dose curve; tested in HEK293T cells; further: read-out not given here; nearly all actives have a fitted effect of over 45% in size
MARV entry inh = blocks Marburg virus binding to or entry into cells. Marburg virus pseudotyped entry inhibition, cell reporter. Potency, µM (doses to about 37.8 µM), hits mostly inhibitors. 300,000 tested, 1.8% active; calls by dose curve; tested in HEK293 cells
A number is an active result; - = inactive; ? = inconclusive; . = no result given; ! = not active in a repeat. Sampled rows, rich in hits. Any-hit rate of the full collection: about 8%.

SMILES	Lassa entry inh	HCMV antiviral	HCV inh	SARS PLpro yeast	FMDV inh	MARV entry inh
O=C(NCCc1ccccc1)c1cccc(S(=O)(=O)N2CCCCC2)c1	-	-	-	-	-	?
O=C(c1coc(=O)c(Br)c1)N1CCCc2ccccc21	-	-75.0	-	-	-	-
CCCCn1c(O)c(C(CC)=NCc2cc(OC)cc(OC)c2)c(=O)[nH]c1=O	?	-	12.6µM	-	?	-
Cc1ccc(CNC(=O)c2ccc(-n3cnc4cccnc43)cc2)cc1	-	-	.	.	-	.
Cc1ccc(C)c(CN2CCC3(CCC(CNC(=O)c4ccnn4C)O3)CC2)c1 (centres undefined)	.	.	.	.	-	.
N#CC1=C(N)N(c2ccc(F)cc2)C2=C(C1c1ccc(O)cc1)S(=O)(=O)CC2 (centres undefined)	-	-	-	-	-	?
CCC(=O)N1CCCc2cc(S(=O)(=O)Nc3ccc(C)c(C)c3)ccc21	?	-	.	.	-	-
O=c1ccc(-c2ccc(S(=O)(=O)NCC3CCN(Cc4ccccc4F)CC3)s2)n[nH]1	.	-	-	?	-	.
O=C(Nc1cc(F)cc(F)c1)c1ccc(NCCCN2CCCCCC2)c([N+](=O)[O-])c1	-	-	?	-	-	?
COc1ccc(OC)c(-n2c(=S)[nH]c3cc(C(=O)N4CCN(c5ccccc5)CC4)ccc3c2=O)c1	-	-	-	-	-	-
Cc1cc2ccccc2n1CCNC(=O)Cc1cccc2ccccc12	.	-	6.31µM	-	-	.
COc1ccccc1CN1CCC2(CCC(CNC(=O)c3ccccc3N(C)C)O2)CC1 (centres undefined)	.	.	.	.	-	.
Cc1nc(Nc2ccc(S(N)(=O)=O)cc2)sc1C(=O)Nc1ccccc1	?	-68.9	?	-	?	-
COc1cc2nc(CN(CCO)C3CS(=O)(=O)CC3O)nc(N3CCCCC3)c2cc1OC (centres undefined)	.	.	.	.	-	.
CC(=O)c1cc2cccc(OC3(C)CCN(Cc4ccc5ccccc5c4)C3)c2o1 (centres undefined)	.	-	.	.	-	.
CCN1C(=NCc2ccc(OC)cc2)NC(c2cccc(F)c2)C(C(=O)OC)=C1C (centres undefined)	.	.	.	.	.	-
Cc1cc(C)c(C(=O)COC(=O)Cn2c(C)csc2=O)cc1C	-	-	.	-	-	-
Cc1ccc2nc(NC(=O)c3ccc(-c4nc5ccccc5s4)s3)sc2c1	-	-	-	-	-	-
COc1cc(CNC(=O)CCCC/C=C/C(C)C)ccc1O	.	-	-	.	45µM!	.
CNC(=O)c1c2c(nc3ccc(Br)cc13)CCCC2	?	-	25.1µM	-	-	-
COc1ccc(C=NNC(=O)CCCC(=O)NN=Cc2ccc(OC)c(O)c2)cc1O	-	-69	-	.	-	-
CN(CC(=O)Nc1ccc(Cl)c(C(F)(F)F)c1)C(=O)c1cc(-c2ccncc2)nc2ccccc12	-	-	?	-	28.2µM	?
CCc1cccc(C)c1NC(=O)CSc1nnc(CC)n2c1cc1occc12	-	-69	.	.	22µM	.
CCc1sc(C(=O)NCCc2ccc(S(N)(=O)=O)cc2)cc1C	-	-	?	-	-	-
CCN(CC)CCNC(=O)c1cc(-c2ccc(Br)s2)nc2ccccc12	?	-94!	13µM	-	-	?
SMILES	Lassa entry inh	HCMV antiviral	HCV inh	SARS PLpro yeast	FMDV inh	MARV entry inh
COC(=O)c1cc(C(=O)c2ccccc2)n2c(=O)/c(=C\N(C)C)sc12	.	-	?	-	-	.
Cc1ccc(S(=O)(=O)N2CCCc3cc(NS(=O)(=O)c4ccc(F)cc4)ccc32)cc1	?	?	.	.	-	.
CCCN1C2CCCC1CC(NC(=O)Nc1cccc(C(C)=O)c1)C2 (centres undefined)	-	-	2.8µM	-	-	-
O=C(NCCCN1CCN(c2ccc(F)cc2)CC1)NC12CC3CC(CC(C3)C1)C2	?	-79.4	?	-	-	?
C/C(=N/NC(=O)c1ccco1)c1ccc(Br)s1	.	?	-	-	-	.
Cc1c(CNCc2ccc(Cl)cc2)c(C(=O)O)c(C)n1Cc1ccc(F)cc1	-	-	.	.	-	-

From PubChem
